Screening data from PubChem BioAssay.
Compounds with a hit are over-represented: about 3.3% of the library has one in this group of screens.
RE007 growth inh: less growth of the S. pombe RE007 Vpr strain. S. pombe RE007 Vpr strain, BacTiter-Glo ATP luminescence, 24 h. Potency, µM (top dose mostly 92.2 µM), hits mostly inhibitors. 0.21% of 360,000 active; active = well fitted falling curve with a large enough effect; inconclusive = small, poorly fitted or top-dose-only effect; inactive = no such curve, though single readings can be large or run the other way; also: nearly all actives have a fitted effect of over 50% in size
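Fission yeast strain RE007, carrying one chromosomally integrated HIV-1 vpr copy, was seeded at OD 0.01 in PMG+AL medium with 23 nL pinned compound. After 24 h at 30 °C and 99% humidity, viability was read by BacTiter-Glo luminescence.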
Sm TGR inh: S. mansoni TGR enzyme inhibition. Q962Y6. purified TGR, DTNB reduction, TNB absorbance 405 nm. Potency, µM (top dose mostly 114 µM), actives largely listed as inhibitors. 3% of 360,000 active. AID 485364; also: nearly all actives have a fitted effect of over 60% in size
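TGR 20 nM + NADPH 100 uM (dispensed conc.), cpd preinc 15 min RT; start with NADPH (500 uM addition) then DTNB (15 mM addition). Kinetic TNB absorbance, 405 nm filter. Four-parameter Hill fit across titration.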
LmPK inhibitor: LmPK (Leishmania mexicana) enzyme inhibition; purified LmPK, Kinase-Glo ATP luminescence, 1 h; Potency, µM (top dose mostly 57.5 µM), hits mostly inhibitors; 0.37% of 290,000 active; AID 1721
Target sequence (Q27686 whole entry, looked up): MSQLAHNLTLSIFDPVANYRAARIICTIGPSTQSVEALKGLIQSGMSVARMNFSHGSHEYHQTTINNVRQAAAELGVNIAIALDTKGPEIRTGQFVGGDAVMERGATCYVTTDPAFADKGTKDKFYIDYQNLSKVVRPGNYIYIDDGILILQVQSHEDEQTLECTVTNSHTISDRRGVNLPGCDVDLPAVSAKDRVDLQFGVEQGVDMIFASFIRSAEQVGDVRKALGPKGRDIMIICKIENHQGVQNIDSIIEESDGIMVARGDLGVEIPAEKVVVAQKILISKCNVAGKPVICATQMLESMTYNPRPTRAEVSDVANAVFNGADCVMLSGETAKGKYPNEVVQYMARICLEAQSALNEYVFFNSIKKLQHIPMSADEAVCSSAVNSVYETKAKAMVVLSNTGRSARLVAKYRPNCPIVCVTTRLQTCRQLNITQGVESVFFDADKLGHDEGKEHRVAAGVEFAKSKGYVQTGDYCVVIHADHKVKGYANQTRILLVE
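Purified LmPK (0.1 nM) with 0.5 mM PEP and 0.1 mM ADP in imidazole buffer pH 7.2 with MgCl2/KCl, 1 h at room temperature. ATP formed was read by luciferase luminescence and normalized to no-enzyme and uninhibited controls.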
Giardia FBPA inh: blocks Giardia fructose-bisphosphate aldolase activity; A8B2U2; purified Giardia FBPA; Potency, µM (titrated, usually from 59.6 µM), actives largely listed as inhibitors; 0.71% of 290,000 active; AID 2451; also: nearly all actives have a fitted effect of over 55% in size
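40 nM FBPA preincubated 10 min at RT with compound (up to 57.5 uM final), then substrate plus GAPDH/TPI/NAD/arsenate coupling and diaphorase/resazurin added. Fluorescence read after 20 min at RT, 525/598 nm.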
TbPYK inhibitor: T. brucei pyruvate kinase inhibition; Potency, µM (titrated, usually from 76.8 µM), most hits filed as inhibitors; AID 624173; TbPYK enzyme, Kinase-Glo Plus ATP luminescence, 45 min; Q57TT1; 0.12% of 410,000 active; also: nearly all actives have a fitted effect of over 50% in size
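Assay buffer: 50 mM TEA pH 7.2, 100 mM KCl, 10 mM MgCl2, 0.05% BSA, 0.01% Tween-20. Pyruvate kinase from T. brucei plus substrate met compound, then ADP (130 uM final). Luminescence was read post 45 min RT.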
Numbers stand for hits; i = inactive; ? = inconclusive; nt = no result shown; [ ] = dose if it differs, or a comment. Unless noted, calls follow the shape of the dose curve; as a rule, active = well fitted curve in the direction sought with a large enough effect; inconclusive = small, poorly fitted or top-dose-only effect, or another doubt; inactive = no such curve, though single readings can be large; an effect the other way counts as inactive or inconclusive.

SMILES	RE007 growth inh	Sm TGR inh	LmPK inhibitor	Giardia FBPA inh	TbPYK inhibitor
COC(=O)c1ccc(-n2c(C)cc(C(=O)CSc3cccc[n+]3[O-])c2C)cc1	i	i	i	i	i
Cc1nc(N2CCOCC2)[nH]c(=O)c1C(O)C(Cl)(Cl)Cl (configuration not stated)	i	44.7µM	i	i	i
Oc1cccc(C=Nc2cccc3ccccc23)c1O	i	7.9µM	i	?	?
Cc1ccc(-c2csc3nc(C)n(N)c(=O)c23)o1	i	?	i	i	i
CC1CCN(C(=O)COC(=O)/C=C/c2ccc(Br)o2)CC1	i	8.9µM	nt	nt	i
O=C(Oc1ccc(NC2=C(Cl)C(=O)c3ccccc3C2=O)cc1)c1ccc([N+](=O)[O-])cc1	i	i	i	i	i
Cn1cnnc1SCC(=O)c1cc2ccccc2oc1=O	i	8.91µM	i	?	?
CCOc1ccc(C(c2c(O)cc(C)n(CCOC)c2=O)N2CCN(c3ccc(F)cc3)CC2)cc1 (configuration not stated)	nt	5.6µM	nt	nt	i
COc1ccc(-n2nc([N+](=O)[O-])c(=NCCc3ccc(OC)c(OC)c3)n2O)cc1	i	35.5µM	i	i	i
CCS(=O)(=O)Nc1cccc(C2=NN(S(=O)(=O)c3ccccc3)C(c3ccco3)C2)c1 (configuration not stated)	i	28µM	i	i	i
O=c1c(C=NCCN2CCNCC2)c(-c2ccccc2)[nH]n1-c1ccc([N+](=O)[O-])cc1	nt	i	i	i	nt
COc1ccccc1/C=C(\NC(=O)c1ccc(OC)c(OC)c1)C(=O)Nc1cc([N+](=O)[O-])ccc1C	i	i	i	i	i
S=c1[nH]nc(-c2ccc3ccccc3n2)n1-c1ccc2ncccc2c1	i	i	14µM	i	4µM
CC1CN(Cc2ccc(Cl)cc2Cl)CC(C)O1 (configuration not stated)	i	i	i	?	i
COc1ccccc1NC1=C(NC(C)=O)C(=O)c2ccccc2C1=O	i	4µM	i	11µM	?
COc1ccc(-c2cc(OC(=O)c3ccc(Cl)cc3)c3c(C)oc(C)c3c(=O)c2)cc1	nt	40µM	nt	nt	i
Clc1ccc(C[n+]2csc3ccccc32)cc1	i	4.47µM	i	i	?
NN/C(=C\[N+](=O)[O-])Nc1ccc(Cl)cc1	i	2.82µM	i	i	i
CCOc1ccc(/C=C/C(=O)c2ccccc2)cc1	nt	i	16µM	i	i
Cc1cc(=S)cc(C)n1CCCO	i[3.69 µM]	1.78µM	i	i	nt
CC(=O)Nc1ccc(NC(=O)CCc2ccc(C)o2)cc1	i	i	i	nt	i
COc1ccc(N(CC(=O)NCCSCc2ccco2)S(=O)(=O)c2ccc(C)cc2)cc1	i	28µM	i	i	i
O=S(=O)(CCc1ccncc1)Cc1ccc2c3c(cccc13)CC2	i	39.8µM	i	i	i
COc1ccc2c(c1)C(=O)[C@H](OC(=O)N[C@H](C)C1CCCCC1)[C@@H](c1ccc(OC)c(Br)c1)O2	nt	nt	nt	i	nt
CC(C)n1c(Sc2nccn2C)nc2c1c(=O)n(C)c(=O)n2C	i	i	i	i	i
SMILES	RE007 growth inh	Sm TGR inh	LmPK inhibitor	Giardia FBPA inh	TbPYK inhibitor
Oc1ccc2ccccc2c1C=NCc1cn2ccsc2n1	i	i[11.4 µM]	i	1µM	i
O=C1c2cccc3c([N+](=O)[O-])ccc(c23)C(=O)N1c1nccs1	?	1.8µM	i	i	i
CC1CCCC(C)N1C(=O)COC(=O)/C=C/c1ccc(Br)o1 (configuration not stated)	i	nt	nt	nt	i
CCOC(=O)c1ccc(NC(=O)CC2C(=O)OCCN2CC)cc1 (configuration not stated)	5.01µM	22.4µM	i	i	i
CN1C(=O)NC(=O)/C(=C/c2ccc([N+](=O)[O-])s2)C1=O	?	8.9µM	i	?	14µM
O=C(Nc1ccc(Nc2ccccc2)cc1)c1ccc(Cl)cc1	i	nt	nt	nt	i
O=S(=O)(NCCc1ccccc1)c1ccc(Br)s1	i	i	i	nt	i
Cc1ccc(CN2CCNC(=O)C2CC(=O)NCCCn2ncc3ccccc32)o1 (configuration not stated)	i	25.1µM	i	i	i
O=C(Oc1ccccc1)c1cccc2cccnc12	35.5µM	i	i	i	i
CC(=O)N1N=C(c2ccco2)CC1c1ccco1 (configuration not stated)	i	i	i	i	i
COc1cc(OC)cc(C(=O)Nc2ccc(NC(=O)c3ccco3)c(C)c2)c1	i	39.8µM	?	i	i
COc1ccc(NC(=O)CCS(=O)(=O)c2nc(-c3ccc4c(c3)OCO4)cc(C(F)(F)F)n2)cc1	nt	79µM	nt	nt	i
CN(C(=O)/C=C/c1ccco1)c1ccccc1C(=O)O	i	3.5µM	i	i	i
Cc1ccc(C(=O)Nc2nnc(CC(=O)N/N=C/c3ccc(O)c(O)c3)s2)cc1	nt	45µM	i	?	i
Cc1ccc(CNC(=O)CCc2nnc(Cc3ccc(-c4ccccc4)cc3)o2)o1	i	25µM	i	i	i
Cc1cc(C)n(CCc2nc(-c3ccco3)cs2)n1	i	40µM	i	?	i
O=c1c2ccccc2sn1-c1ccc(S(=O)(=O)N2CCCC2)cc1	i	?	i	i	6.31µM
CN(Cc1nc2ccccc2c(=O)[nH]1)C(=O)COc1ccccc1Cc1ccccc1	i	i	nt	nt	i
Cc1cccc(CS(=O)(=O)c2ncc(Cl)c(C(=O)Nc3nnc(C(C)C)s3)n2)c1	i	39.8µM	i	nt	i
COc1cccc(NC(=O)CN(C)C(C)C(=O)Nc2ccc(S(=O)(=O)N3CCCC3)cc2)c1 (configuration not stated)	i	i	i	i	i
CCOC(=O)c1cc(C#N)c(SCc2cccc3ccccc23)nc1C	i	i	i	i	i
O=C(NC(=S)Nc1cccc2c(O)cccc12)c1ccco1	i	25µM	i	?	i
O=C(Nc1ccc(N2CCCCC2)cc1)c1ccccn1	?	i	7.9µM	i	?
c1ccc(-c2ccccc2OCCOCCN2CCc3ccccc3C2)cc1	i	nt	i	i	i
CCC(=O)Nc1cnc(NC(=O)c2cccc(F)c2)cc1C	i	i	20µM	i	i
CC1C2(C)OCC(C#N)(C(=N)O2)C1(C#N)C#N (configuration not stated)	nt	13µM	i	i	nt
C=CCn1c(SCC(=O)NCC2CCCO2)nc2scc(-c3ccccc3)c2c1=O (configuration not stated)	i	i	i	i	i
Cc1ccccc1NS(=O)(=O)c1cc(C(=O)Nc2cccnc2)ccc1C	i	i	i	nt	i
O=c1cc(CSc2nnnn2-c2ccccc2)nc(Nc2ccc(F)cc2)[nH]1	i	i	i	i	i
